# Screen size: about 5,500 compounds; about 2,000 (36%) were called active. About 18% were inconclusive and are not listed. The list shows a part of the results. A number with no mark means an inactive call. Cut-off read from the data, not from the text of the source: active = normalized growth mostly below about 0.91 (no sharp cut-off); inconclusive = no clear call, values can overlap the other calls; inactive = mostly above about 0.92.
# Test: chemical genetic growth profiling, strain panel (AID 1159580);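 note: tested at 20 µM; growth read once vehicle control cultures reached saturation at 30 °C; 1 = growth at the plate median or of vehicle wells; lower values mean less growth of the strain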
# Conditions: growth OD
smiles,measurement,setting,value
CCC(=O)OCC(=O)[C@@]1(OC(=O)CC)[C@@H](C)CC2C3CCC4=CC(=O)C=C[C@]4(C)C3(F)[C@@H](O)C[C@@]21C (some centres undefined),normalized growth,"S. cerevisiae deletion strains, locus YJR043C, strain POL32, hits give low values",0.841 (active)
same,normalized growth,"S. cerevisiae deletion strains, locus YJR066W, strain TOR1, hits give low values",0.989
same,normalized growth,"S. cerevisiae deletion strains, locus YJR075W, strain HOC1, hits give low values",0.945
same,normalized growth,"S. cerevisiae deletion strains, locus YKL009W, strain mrt4, hits give low values",0.891
same,normalized growth,"S. cerevisiae deletion strains, locus YKL068W, hits give low values",0.958
same,normalized growth,"S. cerevisiae deletion strains, locus YKL085W, strain MDH1 (second series), hits give low values",0.959
same,normalized growth,"S. cerevisiae deletion strains, locus YKL085W, strain MDH1, hits give low values",0.959
same,normalized growth,"S. cerevisiae deletion strains, locus YKL160W, strain elf1, hits give low values",1.01
same,normalized growth,"S. cerevisiae deletion strains, locus YKR001C, strain vps1, hits give low values",0.916
same,normalized growth,"S. cerevisiae deletion strains, locus YKR026C, strain gcn3, hits give low values",0.997
same,normalized growth,"S. cerevisiae deletion strains, locus YKR091W, strain srl3, hits give low values",0.997
same,normalized growth,"S. cerevisiae deletion strains, locus YLL001W, strain dnm1, hits give low values",1.01
same,normalized growth,"S. cerevisiae deletion strains, locus YLL026W, hits give low values",1.01
same,normalized growth,"S. cerevisiae deletion strains, locus YLL041C, strain sdh2, hits give low values",0.994
same,normalized growth,"S. cerevisiae deletion strains, locus YLR027C, strain aat2, hits give low values",0.999
same,normalized growth,"S. cerevisiae deletion strains, locus YLR039C, strain RIC1, hits give low values",0.85
same,normalized growth,"S. cerevisiae deletion strains, locus YLR058C, strain SHM2, hits give low values",0.943
same,normalized growth,"S. cerevisiae deletion strains, locus YLR102C, strain apc9, hits give low values",0.973
same,normalized growth,"S. cerevisiae deletion strains, locus YLR113W, strain HOG1, hits give low values",1.05
same,normalized growth,"S. cerevisiae deletion strains, locus YLR221C, strain rsa3, hits give low values",1.01
same,normalized growth,"S. cerevisiae deletion strains, locus YLR258W, strain gsy2, hits give low values",0.997
same,normalized growth,"S. cerevisiae deletion strains, locus YLR262C, strain YPT6 (second series), hits give low values",1
same,normalized growth,"S. cerevisiae deletion strains, locus YLR262C, strain YPT6, hits give low values",0.772
same,normalized growth,"S. cerevisiae deletion strains, locus YLR268W, strain sec22, hits give low values",0.915
same,normalized growth,"S. cerevisiae deletion strains, locus YLR320W, strain mms22, hits give low values",1.02
same,normalized growth,"S. cerevisiae deletion strains, locus YLR330W, strain CHS5, hits give low values",0.898 (active)
same,normalized growth,"S. cerevisiae deletion strains, locus YLR342W, strain FKS1 (second series), hits give low values",0.741 (active)
same,normalized growth,"S. cerevisiae deletion strains, locus YLR342W, strain FKS1, hits give low values",1.01
same,normalized growth,"S. cerevisiae deletion strains, locus YLR357W, strain rsc2, hits give low values",1.02
same,normalized growth,"S. cerevisiae deletion strains, locus YLR370C, strain arc18, hits give low values",1
same,normalized growth,"S. cerevisiae deletion strains, locus YLR371W, strain rom2, hits give low values",0.95
same,normalized growth,"S. cerevisiae deletion strains, locus YLR384C, strain iki3, hits give low values",0.998
same,normalized growth,"S. cerevisiae deletion strains, locus YLR418C, strain cdc73, hits give low values",0.777 (active)
same,normalized growth,"S. cerevisiae deletion strains, locus YML016C, strain PPZ1, hits give low values",0.967
same,normalized growth,"S. cerevisiae deletion strains, locus YML032C, strain rad52, hits give low values",0.843 (active)
same,normalized growth,"S. cerevisiae deletion strains, locus YML120C, strain ndi1, hits give low values",0.995
same,normalized growth,"S. cerevisiae deletion strains, locus YML124C, strain tub3, hits give low values",0.953
same,normalized growth,"S. cerevisiae deletion strains, locus YMR058W, strain fet3, hits give low values",0.997
same,normalized growth,"S. cerevisiae deletion strains, locus YMR078C, strain ctf18, hits give low values",0.925
same,normalized growth,"S. cerevisiae deletion strains, locus YMR125W, strain sto1, hits give low values",0.984
same,normalized growth,"S. cerevisiae deletion strains, locus YMR129W, hits give low values",0.99
same,normalized growth,"S. cerevisiae deletion strains, locus YMR205C, strain PFK2, hits give low values",1.02
same,normalized growth,"S. cerevisiae deletion strains, locus YMR223W, strain ubp8, hits give low values",0.876 (active)
same,normalized growth,"S. cerevisiae deletion strains, locus YMR231W, strain pep5, hits give low values",1.02
same,normalized growth,"S. cerevisiae deletion strains, locus YMR307W, strain GAS1, hits give low values",0.642
same,normalized growth,"S. cerevisiae deletion strains, locus YNL067W, strain RPL9B, hits give low values",0.994
same,normalized growth,"S. cerevisiae deletion strains, locus YNL071W, strain lat1, hits give low values",0.998
same,normalized growth,"S. cerevisiae deletion strains, locus YNL128W, strain TEP1, hits give low values",0.941
same,normalized growth,"S. cerevisiae deletion strains, locus YNL153C, strain GIM3, hits give low values",0.945
same,normalized growth,"S. cerevisiae deletion strains, locus YNL183C, strain NPR1, hits give low values",0.974
same,normalized growth,"S. cerevisiae deletion strains, locus YNL209W, strain ssb2, hits give low values",0.994
same,normalized growth,"S. cerevisiae deletion strains, locus YNL233W, strain BNI4, hits give low values",0.902
same,normalized growth,"S. cerevisiae deletion strains, locus YNL248C, strain rpa49, hits give low values",0.994
same,normalized growth,"S. cerevisiae deletion strains, locus YNL250W, strain rad50, hits give low values",0.907
same,normalized growth,"S. cerevisiae deletion strains, locus YNL271C, strain bni1, hits give low values",0.951
same,normalized growth,"S. cerevisiae deletion strains, locus YNL298W, strain CLA4, hits give low values",0.942
same,normalized growth,"S. cerevisiae deletion strains, locus YNL307C, strain MCK1, hits give low values",0.835 (active)
same,normalized growth,"S. cerevisiae deletion strains, locus YNL322C, strain KRE1 (second series), hits give low values",0.982
same,normalized growth,"S. cerevisiae deletion strains, locus YNR049C, strain mso1, hits give low values",0.999
same,normalized growth,"S. cerevisiae deletion strains, locus YNR052C, strain pop2, hits give low values",0.955
same,normalized growth,"S. cerevisiae deletion strains, locus YOL012C, strain htz1",1.01
same,normalized growth,"S. cerevisiae deletion strains, locus YOL147C, strain pex11, hits give low values",0.958
same,normalized growth,"S. cerevisiae deletion strains, locus YOR001W, strain rrp6, hits give low values",0.992
same,normalized growth,"S. cerevisiae deletion strains, locus YOR061W, strain CKA2, hits give low values",0.93
same,normalized growth,"S. cerevisiae deletion strains, locus YOR069W, strain VPS5, hits give low values",0.973
same,normalized growth,"S. cerevisiae deletion strains, locus YOR070C, strain gyp1, hits give low values",1
same,normalized growth,"S. cerevisiae deletion strains, locus YOR080W, strain dia2, hits give low values",1.01
same,normalized growth,"S. cerevisiae deletion strains, locus YOR083W, strain WHI5, hits give low values",1
same,normalized growth,"S. cerevisiae deletion strains, locus YOR106W, strain vam3, hits give low values",0.995
same,normalized growth,"S. cerevisiae deletion strains, locus YOR136W, strain idh2, hits give low values",0.981
same,normalized growth,"S. cerevisiae deletion strains, locus YOR144C, strain elg1, hits give low values",0.953
same,normalized growth,"S. cerevisiae deletion strains, locus YOR184W, strain ser1, hits give low values",0.838 (active)
same,normalized growth,"S. cerevisiae deletion strains, locus YOR231W, strain MKK1, hits give low values",0.994
same,normalized growth,"S. cerevisiae deletion strains, locus YOR265W, strain rbl2, hits give low values",1.01
same,normalized growth,"S. cerevisiae deletion strains, locus YOR270C, strain vph1, hits give low values",0.887
same,normalized growth,"S. cerevisiae deletion strains, locus YOR290C, strain snf2, hits give low values",0.981
same,normalized growth,"S. cerevisiae deletion strains, locus YOR316C, strain cot1, hits give low values",0.961
same,normalized growth,"S. cerevisiae deletion strains, locus YPL051W, strain arl3, hits give low values",1
same,normalized growth,"S. cerevisiae deletion strains, locus YPL055C, strain LGE1, hits give low values",0.853
same,normalized growth,"S. cerevisiae deletion strains, locus YPL078C, strain atp4, hits give low values",0.996
same,normalized growth,"S. cerevisiae deletion strains, locus YPL106C, strain sse1, hits give low values",1.03
same,normalized growth,"S. cerevisiae deletion strains, locus YPL240C, strain hsp82, hits give low values",0.997
same,normalized growth,"S. cerevisiae deletion strains, locus YPL256C, strain CLN2, hits give low values",0.998
same,normalized growth,"S. cerevisiae deletion strains, locus YPR119W, strain clb2, hits give low values",0.953
same,normalized growth,"S. cerevisiae deletion strains, locus YPR141C, strain kar3, hits give low values",0.964
same,normalized growth,"S. cerevisiae deletion strains, locus YPR163C, strain tif3, hits give low values",0.942
same,normalized growth,"S. cerevisiae deletion strains, locus YPR167C, strain met16, hits give low values",0.936
same,normalized growth,"S. cerevisiae deletion strains, strain wtn01, hits give low values",0.959
same,normalized growth,"S. cerevisiae strains, strain wild type, hits give low values",0.929

# Source: PubChem BioAssay AID1159580 (chemical genetic matrix, 2015)
